11 compounds from ChEMBL document CHEMBL3988442, “University of Dundee, Small-Polar-MMV Screening Library” (2021) can be followed below.

For some assays here: Measured potencies and affinities stand elsewhere.

Common to all, as to design: scale not given: direction of the effect not stated beside the values
Assay [1] has as its target Protein translocase subunit SecA (Escherichia coli (strain K12)) (UniProt P10408). The assay is described as follows: Assay to Identify E. coli SecA ATPase Inhibitors. It is filed as functional. The note with it: 30 µM.
The target in assay [2] is T1, Ubiquitin-activating enzyme e1, putative (Leishmania donovani (strain BPK282A1)) (UniProt E9BSI1).
T1 sequence (whole entry): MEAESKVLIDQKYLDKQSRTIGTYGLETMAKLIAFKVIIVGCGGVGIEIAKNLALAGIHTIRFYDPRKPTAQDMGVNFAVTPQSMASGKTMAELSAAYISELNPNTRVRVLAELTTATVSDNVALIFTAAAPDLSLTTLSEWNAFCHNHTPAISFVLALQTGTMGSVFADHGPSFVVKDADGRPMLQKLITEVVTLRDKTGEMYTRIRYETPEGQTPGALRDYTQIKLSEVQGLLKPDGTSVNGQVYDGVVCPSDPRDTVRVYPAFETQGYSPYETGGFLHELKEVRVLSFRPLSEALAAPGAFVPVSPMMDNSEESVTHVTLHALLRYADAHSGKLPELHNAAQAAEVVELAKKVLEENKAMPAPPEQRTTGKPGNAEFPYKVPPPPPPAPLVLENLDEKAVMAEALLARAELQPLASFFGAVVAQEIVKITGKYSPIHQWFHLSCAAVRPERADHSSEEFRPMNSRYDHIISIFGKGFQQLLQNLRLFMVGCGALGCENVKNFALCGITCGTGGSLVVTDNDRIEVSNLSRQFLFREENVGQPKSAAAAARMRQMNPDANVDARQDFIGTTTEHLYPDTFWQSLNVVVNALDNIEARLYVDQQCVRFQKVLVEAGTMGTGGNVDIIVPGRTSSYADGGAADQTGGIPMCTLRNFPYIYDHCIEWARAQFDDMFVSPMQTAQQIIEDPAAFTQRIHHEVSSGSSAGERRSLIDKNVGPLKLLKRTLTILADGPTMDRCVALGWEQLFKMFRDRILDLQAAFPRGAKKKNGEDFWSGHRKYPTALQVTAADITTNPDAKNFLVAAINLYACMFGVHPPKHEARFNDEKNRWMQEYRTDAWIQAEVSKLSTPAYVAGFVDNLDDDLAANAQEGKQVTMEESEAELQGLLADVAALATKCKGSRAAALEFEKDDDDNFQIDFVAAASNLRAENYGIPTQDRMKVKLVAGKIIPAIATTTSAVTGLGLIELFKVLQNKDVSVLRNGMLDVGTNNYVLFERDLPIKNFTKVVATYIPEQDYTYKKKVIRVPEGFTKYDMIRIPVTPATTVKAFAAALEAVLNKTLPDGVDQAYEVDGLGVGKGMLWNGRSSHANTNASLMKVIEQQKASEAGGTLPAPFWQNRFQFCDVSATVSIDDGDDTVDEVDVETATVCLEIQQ
The assay is described as follows: Leishmania donovani Ubiquitin Activating Enzyme (LdE1). It is filed as functional. The note with it: 30 µM.

Assay [3] deals with Sialic acid-binding Ig-like lectin 9 (Homo sapiens) (UniProt Q9Y336). Briefly: Hs-Siglec9 ALPHAscreen SOP 20170721. To be noted: 10 µM. For orientation: In Alpha technology, singlet oxygen from a donor bead excites a nearby acceptor bead.
Assay [4] deals with Trypanosoma cruzi. Briefly: Trypanosoma cruzi phosphomannomutase and mannose-1-phosphate guanylyltransferase assay. It is filed as functional. To be noted: 10 µM.
For assay [5], the target named is T2, Arginase-2, mitochondrial (Homo sapiens) (UniProt P78540).
T2 sequence (whole entry): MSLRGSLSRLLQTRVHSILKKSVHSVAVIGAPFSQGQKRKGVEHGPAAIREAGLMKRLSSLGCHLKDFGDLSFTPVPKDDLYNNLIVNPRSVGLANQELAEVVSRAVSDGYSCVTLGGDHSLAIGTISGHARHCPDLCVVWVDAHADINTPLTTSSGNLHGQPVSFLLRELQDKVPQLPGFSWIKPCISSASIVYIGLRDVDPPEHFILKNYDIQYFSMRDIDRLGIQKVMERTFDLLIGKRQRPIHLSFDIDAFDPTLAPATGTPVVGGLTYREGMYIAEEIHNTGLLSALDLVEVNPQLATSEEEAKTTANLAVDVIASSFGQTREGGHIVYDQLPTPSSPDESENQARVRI
Briefly: in vitro enzyme assay to detect the production of urea directly proportional to the activity of Arginase II. Also: in the data most compounds retested in dose-response had high values. The note with it: 33.3 µM. The assay is classed as functional.

The target of assay [6] is T3, Proteasome subunit beta (Trypanosoma cruzi) (UniProt O96673).
T3 sequence (whole entry): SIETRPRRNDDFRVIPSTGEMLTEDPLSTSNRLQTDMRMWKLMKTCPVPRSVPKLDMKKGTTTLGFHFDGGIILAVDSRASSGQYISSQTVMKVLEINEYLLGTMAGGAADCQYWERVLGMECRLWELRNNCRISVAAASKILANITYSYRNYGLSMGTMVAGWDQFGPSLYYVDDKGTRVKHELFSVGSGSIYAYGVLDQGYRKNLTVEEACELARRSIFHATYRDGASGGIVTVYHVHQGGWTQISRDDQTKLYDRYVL
The assay is described as follows: Trypanosoma cruzi proteasome chymotrypsin-like activity (TcProtChymo) assay. Also: in the data most compounds retested in dose-response had high values. It is filed as functional. The note with it: 9.37 µM.

The species named for assay [7] is Homo sapiens. Briefly: To identify inhibition of the IFN signalling (Jak-Stat) pathway via expression of an eGFP reporter gene under the control of an IFN-stimulated response element (ISRE) containing MxA promoter. It is filed as functional. To be noted: 30 µM.
Assay [8] deals with T4, Tyrosyl-tRNA synthetase, putative (Trypanosoma cruzi (strain CL Brener)) (UniProt Q4DSP6).
T4 sequence (whole entry): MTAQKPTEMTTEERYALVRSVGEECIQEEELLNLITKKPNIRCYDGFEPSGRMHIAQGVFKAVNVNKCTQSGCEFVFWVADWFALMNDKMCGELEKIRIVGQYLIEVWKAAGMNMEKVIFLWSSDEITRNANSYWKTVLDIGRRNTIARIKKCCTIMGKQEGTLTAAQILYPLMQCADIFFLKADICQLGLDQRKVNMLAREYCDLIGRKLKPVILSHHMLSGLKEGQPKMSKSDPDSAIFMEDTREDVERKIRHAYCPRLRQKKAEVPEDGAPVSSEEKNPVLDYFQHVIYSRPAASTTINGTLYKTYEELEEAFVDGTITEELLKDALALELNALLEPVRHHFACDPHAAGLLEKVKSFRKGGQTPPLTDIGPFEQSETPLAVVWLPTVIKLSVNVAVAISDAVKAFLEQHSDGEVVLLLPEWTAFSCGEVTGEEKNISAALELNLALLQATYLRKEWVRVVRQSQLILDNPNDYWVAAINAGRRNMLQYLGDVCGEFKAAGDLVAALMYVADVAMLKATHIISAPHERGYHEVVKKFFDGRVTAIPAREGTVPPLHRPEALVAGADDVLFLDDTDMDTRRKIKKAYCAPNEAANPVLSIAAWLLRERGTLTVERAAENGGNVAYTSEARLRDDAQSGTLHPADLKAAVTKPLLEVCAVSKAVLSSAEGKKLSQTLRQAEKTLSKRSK
Briefly: Trypanosoma cruzi tyrosyl tRNA synthetase (TcYRS) _High Tyrosine SOP. Also: in the data most compounds retested in dose-response had high values. The assay is classed as functional. To be noted: 30 µM.

In assay [9] the target is T4, Tyrosyl-tRNA synthetase, putative (Trypanosoma cruzi (strain CL Brener)). The assay is described as follows: Trypanosoma cruzi tyrosyl tRNA synthetase (TcYRS) SOP. To be noted: 30 µM. It is filed as functional.
Assay [10] addresses Chromo domain-containing protein 1 (Saccharomyces cerevisiae (strain ATCC 204508 / S288c) (Baker's yeast)) (UniProt P32657). Briefly: ScCHD-1 Enzyme Inhibition Assay. Also: in the data most compounds retested in dose-response had high values. The assay is classed as functional. To be noted: 30 µM.

Chain of Protein translocase subunit SecA (Escherichia coli (strain K12)) (P10408 whole entry): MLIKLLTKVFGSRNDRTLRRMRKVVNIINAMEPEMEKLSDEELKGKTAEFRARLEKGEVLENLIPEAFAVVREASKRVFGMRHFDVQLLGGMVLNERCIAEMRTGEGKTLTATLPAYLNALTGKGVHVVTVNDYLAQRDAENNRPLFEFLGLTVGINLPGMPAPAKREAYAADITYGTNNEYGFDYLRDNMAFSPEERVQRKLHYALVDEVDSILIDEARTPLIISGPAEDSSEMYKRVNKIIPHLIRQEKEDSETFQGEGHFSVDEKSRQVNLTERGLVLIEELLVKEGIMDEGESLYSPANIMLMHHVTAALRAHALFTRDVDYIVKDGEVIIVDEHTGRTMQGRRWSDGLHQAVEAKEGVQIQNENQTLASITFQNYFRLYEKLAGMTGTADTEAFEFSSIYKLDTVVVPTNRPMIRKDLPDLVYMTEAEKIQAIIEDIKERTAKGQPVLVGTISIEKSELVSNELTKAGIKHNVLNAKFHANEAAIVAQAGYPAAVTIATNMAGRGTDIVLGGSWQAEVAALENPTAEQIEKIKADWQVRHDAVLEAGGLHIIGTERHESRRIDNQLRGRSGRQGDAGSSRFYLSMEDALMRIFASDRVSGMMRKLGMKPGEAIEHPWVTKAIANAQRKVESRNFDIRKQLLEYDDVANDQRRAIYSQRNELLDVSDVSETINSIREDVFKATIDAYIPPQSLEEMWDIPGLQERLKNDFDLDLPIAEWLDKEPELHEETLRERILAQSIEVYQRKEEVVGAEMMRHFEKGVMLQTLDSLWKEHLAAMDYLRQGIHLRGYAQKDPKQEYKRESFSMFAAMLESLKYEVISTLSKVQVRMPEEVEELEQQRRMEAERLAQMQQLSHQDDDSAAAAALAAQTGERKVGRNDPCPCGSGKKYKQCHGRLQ
Chain of Chromo domain-containing protein 1 (Saccharomyces cerevisiae (strain ATCC 204508 / S288c) (Baker's yeast)) (P32657 whole entry, the tested form may be a part): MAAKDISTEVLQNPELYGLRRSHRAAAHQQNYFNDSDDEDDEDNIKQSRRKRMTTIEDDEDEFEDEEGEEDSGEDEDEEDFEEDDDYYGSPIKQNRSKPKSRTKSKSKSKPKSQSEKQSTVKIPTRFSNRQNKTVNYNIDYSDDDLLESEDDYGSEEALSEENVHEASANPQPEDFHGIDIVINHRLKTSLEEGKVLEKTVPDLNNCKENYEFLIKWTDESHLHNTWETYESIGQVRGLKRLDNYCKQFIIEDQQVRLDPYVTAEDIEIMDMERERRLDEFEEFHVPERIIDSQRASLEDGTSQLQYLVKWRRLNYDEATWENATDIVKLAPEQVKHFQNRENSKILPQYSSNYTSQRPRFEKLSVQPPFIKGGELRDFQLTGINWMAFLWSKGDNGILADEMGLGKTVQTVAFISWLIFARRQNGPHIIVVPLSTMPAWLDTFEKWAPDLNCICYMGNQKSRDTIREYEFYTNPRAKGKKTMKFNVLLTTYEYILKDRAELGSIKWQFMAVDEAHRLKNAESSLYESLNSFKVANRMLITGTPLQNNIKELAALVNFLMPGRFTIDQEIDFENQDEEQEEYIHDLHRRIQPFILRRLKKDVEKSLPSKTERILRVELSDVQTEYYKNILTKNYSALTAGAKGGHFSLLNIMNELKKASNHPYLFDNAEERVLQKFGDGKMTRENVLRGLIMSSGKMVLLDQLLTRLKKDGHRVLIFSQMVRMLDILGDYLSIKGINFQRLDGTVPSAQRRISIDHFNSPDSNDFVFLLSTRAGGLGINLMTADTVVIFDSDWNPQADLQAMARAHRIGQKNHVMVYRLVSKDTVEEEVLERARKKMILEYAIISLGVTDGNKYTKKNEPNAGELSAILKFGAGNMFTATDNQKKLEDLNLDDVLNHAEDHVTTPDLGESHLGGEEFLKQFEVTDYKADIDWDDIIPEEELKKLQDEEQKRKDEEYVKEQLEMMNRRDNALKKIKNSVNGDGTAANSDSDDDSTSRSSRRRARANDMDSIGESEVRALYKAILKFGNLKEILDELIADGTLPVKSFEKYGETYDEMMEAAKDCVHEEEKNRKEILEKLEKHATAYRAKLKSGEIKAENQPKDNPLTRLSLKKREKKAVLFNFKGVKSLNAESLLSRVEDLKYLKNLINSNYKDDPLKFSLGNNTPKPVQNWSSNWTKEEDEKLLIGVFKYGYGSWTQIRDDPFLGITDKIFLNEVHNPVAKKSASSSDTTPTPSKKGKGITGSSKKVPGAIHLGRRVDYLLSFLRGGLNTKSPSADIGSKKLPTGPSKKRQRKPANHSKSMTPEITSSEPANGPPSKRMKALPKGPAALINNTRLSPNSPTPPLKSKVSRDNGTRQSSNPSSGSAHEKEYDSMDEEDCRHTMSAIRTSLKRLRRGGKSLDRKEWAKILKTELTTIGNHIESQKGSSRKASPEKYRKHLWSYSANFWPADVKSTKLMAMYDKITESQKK
Chain of Sialic acid-binding Ig-like lectin 9 (Homo sapiens) (Q9Y336 whole entry): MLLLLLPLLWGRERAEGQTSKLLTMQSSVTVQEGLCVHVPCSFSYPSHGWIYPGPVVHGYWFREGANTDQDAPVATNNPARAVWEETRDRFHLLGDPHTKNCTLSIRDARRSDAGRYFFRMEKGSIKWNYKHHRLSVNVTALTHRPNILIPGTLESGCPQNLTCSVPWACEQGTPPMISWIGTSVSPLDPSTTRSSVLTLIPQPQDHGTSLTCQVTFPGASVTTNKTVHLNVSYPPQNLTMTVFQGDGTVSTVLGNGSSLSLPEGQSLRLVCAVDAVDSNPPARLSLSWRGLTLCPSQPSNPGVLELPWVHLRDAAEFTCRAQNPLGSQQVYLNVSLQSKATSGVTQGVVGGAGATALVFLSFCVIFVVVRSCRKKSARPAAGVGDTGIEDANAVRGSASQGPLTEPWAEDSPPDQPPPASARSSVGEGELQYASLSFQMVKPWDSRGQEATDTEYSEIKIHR

Consider `O=C(CCCOc1ccccc1Cl)N1CCCC(n2cncn2)C1` (stereo not given), for which the Percent Effect in assay [1] is -2.02%; in [2], 5.13%; in assay [3], -18.2%; in assay [4] it was 6.1%; in assay [5], -13.9%; in assay [6], -5.03%. In addition, the Percent Effect in assay [7] is -5.2%; in assay [8] it was 1.44%; in [9] it was 6.02%; in [10], 0.499%.
With `CN(C)c1cc2c(nn1)CCN(C(=O)Cc1noc3ccccc13)C2`, the Percent Effect in assay [1] is -0.898%; in assay [2], 0%; in [3], -2.79%; in assay [4], 6.85%; in assay [5] it was 2.87%; in [6], -0.427%. The Percent Effect in assay [7] is -24.3%; in assay [8] it was 4.31%; in [9], -1.21%; in [10] it was -2.37%.
As for `Cn1cccc1C(=O)N1CCCC2(CCCN2Cc2cccnc2)C1` (stereo not given), the Percent Effect in [1] was -10.1%; in assay [2], -1.3%; in assay [3], -0.843%; in assay [4], -1.85%; in assay [5], -6.88%; in [6], 7.33%. The Percent Effect in assay [7] was 9.38%; in assay [8] it was -2.63%; in [9], 2.56%; in assay [10], -0.361%.
Take `C[C@]1(O)CCN(Cc2cncs2)C[C@@H]1Oc1cccc(F)c1`: the Percent Effect in assay [1] was 0.894%; in assay [2] it was 4%; in [3], 6.06%; in assay [4], -4.93%; in assay [5] it was 3.1%; in [6], -1.64%. Also, the Percent Effect is 14.1% in [7], 1.06% in assay [8], 2.5% in [9] and -19.6% in [10].
As for `CS(=O)(=O)NCc1cc2n(n1)CCCN(Cc1nc3ccccc3[nH]1)C2`, the Percent Effect in assay [1] was -9.74%; in assay [2], 2.7%; in assay [3], 1.38%; in assay [4], -1.46%; in assay [5], 3.85%; in [6], 6.16%. Moreover, the Percent Effect in assay [7] is -1.07%; in assay [8] it was 6.92%; in assay [9] it was 9.76%; in [10], 3.52%.
As for `CN1CCC/C1=N\S(=O)(=O)c1ccc(NC(=O)c2cccs2)cc1`, the Percent Effect in assay [1] was 0.351%; in [2] it was 15.6%; in [3], -0.824%; in assay [4] it was 3.73%; in assay [5], -3.48%; in assay [6], 12.5%. Further, the Percent Effect in [7] was 8.73%; in assay [8], 7.84%; in assay [9] it was 21.2%; in [10] it was -10.9%.
With `CCN1CCN(CC(C)(O)c2cccc(C(F)(F)F)c2)CC1` (stereo not given), the Percent Effect in [1] was -5.15%; in assay [2], 5.2%; in assay [3] it was 14.6%; in [4] it was -3.92%; in assay [5], -3.48%; in [6], 0.175%. Besides, the Percent Effect in assay [7] is -14.6%; in assay [8] it was 2.94%; in assay [9], -2.35%; in [10], -0.754%.
For `O=C(Cc1ccccc1Cl)N1CCCC(n2cncn2)C1` (stereo not given), the Percent Effect in [1] is -7.8%; in assay [2] it was 5.13%; in assay [3], 0.737%; in assay [4] it was -2.91%; in assay [5] it was 4.51%; in assay [6] it was -2.65%. Moreover, the Percent Effect in assay [7] amounted to 22.2%; in assay [8] it was 2.39%; in [9], 8.43%; in [10], 1.66%.
As for `COC[C@@H]1CC[C@H]2[C@H](CCN2S(=O)(=O)c2ccc(F)cc2)O1`, the Percent Effect is -2.35% in assay [1]; 6.49% in [2]; -4.91% in assay [3]; -3.02% in assay [4]; -0.405% in assay [5]; 12.1% in assay [6]. The Percent Effect is 11.2% in assay [7], 4.74% in assay [8], 7.69% in assay [9] and -2.82% in [10].
Take `O=C(c1ccno1)N1CCC2(CC1)C(=O)N(CC1CC1)c1ccccc12`: the Percent Effect in [1] is -0.905%; in [2], -29.9%; in assay [3] it was -1.46%; in assay [4], -0.75%; in assay [5], 3.2%; in assay [6], 3%. In addition, the Percent Effect in assay [7] is 5.14%; in assay [8] it was 1.93%; in [9], 0%; in assay [10], -3.48%.
With `Cc1cc(N2CCC(CC(N)=O)CC2)nc(-c2ccncc2)n1`, the Percent Effect in [1] is -7.29%; in assay [2] it was 13%; in [3] it was 10.8%; in assay [4] it was -1.87%; in assay [5] it was 3.07%; in assay [6], 11.1%. For the same compound, the Percent Effect in [7] was -5.86%; in [8], 7.84%; in [9], 21.2%; in [10], -6.28%.
